Source: PubChem BioAssay
CF NFkB inh: inhibitors of PAF-induced NF-kB signaling, primary screen, cell-based, GFP fluorescence, uHTS | AID 588850, 2011 | inhibition, % at 5 µM | KKLEB NF-kB-GFP reporter, GFP fluorescence overnight | 360,000 tested, 0.86% active;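 active = at least 50% inhibition at 5 µM, scaled per plate between neutral and stimulator controls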;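 also: PAF is a Pseudomonas aeruginosa culture filtrate used as stimulus; plate controls were PAF-stimulated DMSO wells for no effect and unstimulated DMSO wells for full effect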
iPSC survival up: enhancers of single-cell hiPSC survival, primary screen, ATPlite luminescence; 360,000 tested, 0.044% active; AID 602274, 2012; survival enhancement, % at 20 µM; 100% = ROCK inhibitor wells, 0% = DMSO; in the data active = survival enhancement above about 18%;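 also: cells exposed to compounds for 16 hours before the ATP read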
HIF-2a block: HIF-2a reporter inhibitors, primary screen, luminescence, 786-0 RCC cells | 786-0 RCC cells HIF-2a reporter, luciferase luminescence, overnight | inhibition, % at 18.8 µM | 360,000 tested, 0.72% active;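 active = inhibition of the luminescence signal of 40% or more relative to plate controls, in a single-dose primary screen at 18.75 µM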
LGR2 inh: inhibitors of bursicon-induced LGR2 CRE-luciferase signal, primary screen, cell-based, HEK293, CRE-luciferase reporter, bursicon stimulation. 380,000 tested, 0.35% active. Drosophila bursicon receptor LGR2 (rickets). bursicon-stimulated, 4 h. inhibition, % at 9.99 µM;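 active = drop in luminescence signal, shown as inhibition above about 50% in the replicate tests, limit read from the data, passing the limit was not always enough; inconclusive = probably only some replicates passing the limit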;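 also: agonist challenge used bursicon conditioned medium at about half maximal strength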
TWEAK Fn14 block: inhibitors of TWEAK-Fn14 signaling, primary screen, luciferase reporter cells, uHTS; TWEAK-stimulated Fn14 reporter cells, luciferase luminescence, 8 h; inhibition, % at 10 µM; 360,000 tested, 2% active; AID 1159606, 2016; in the data active = inhibition above about 50%
KKLEB cytotox: cytotoxicity in KKLEB CF airway cells, primary screen, cytotoxicity control for CF NF-kB inhibitor project, cell-based, uHTS, fluorescence assay plates; KKLEB CF airway cells viability, ATPlite luminescence, overnight; hits give low values; cells stimulated with P. aeruginosa culture filtrate; activity change (cytotoxicity), % at 5 µM; 360,000 tested, 0.36% active;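 active = corrected activity change at or below -50% at 5 µM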
Mdm2 MdmX conf: retested Mdm2-MdmX interaction blockers, confirmation, cell-based, luminescence, single concentration, set 2; shares compounds with HIF-2a block; SaOS-2 split-luciferase Mdm2/MdmX complementation; inhibition, % at 8 µM; 740 tested, 99% active; AID 504601, 2011;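 active = mean inhibition of the luminescence signal across two replicates at or above 26 percent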
HIF-2a inh conf: HIF-2a reporter inhibitor retest, confirmation, luminescence, 786-0 RCC cells; shares compounds with HIF-2a block; HIF-2a luciferase reporter luminescence, overnight; inhibition, % at 18.8 µM; 1,800 tested, 56% active; AID 651580, 2012;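 active = mean inhibition across four replicates of at least 40 percent at the single tested concentration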
HIF-1a counter: HIF-1a luciferase reporter signal reduction – MiaPaCa-2 cells, single concentration, counter-screen for HIF-2a inhibitor project, confirmation; shares compounds with HIF-2a block; MiaPaCa-2 HIF-1a luciferase reporter, desferoxamine, overnight; inhibition, % at 18.8 µM; 1,800 tested, 72% active; AID 651589, 2012;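 active = mean inhibition of the reporter signal across four replicates at the single tested dose of 50% or more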
The depositor's hits bear a star; ? = inconclusive; nt = no result given. This is a sample that favours compounds with a hit; in the whole collection about 2.3% have one here.

SMILES	CF NFkB inh	iPSC survival up	HIF-2a block	LGR2 inh	TWEAK Fn14 block	KKLEB cytotox	HIF-2a inh conf	HIF-1a counter	others
COc1ccc(-c2ccc3c(c2)CN(C(=O)NC2CCCCC2)Cc2cnnn2-3)cc1	34	-2	11	-17	-4	-15	nt	nt
COC(=O)[C@H]1[C@H](CO)[C@H]2Cn3c(ccc(-c4ccccc4)c3=O)[C@@H]1N2C(=O)c1ccccc1F	nt	nt	nt	10	nt	nt	nt	nt
COc1cc2c(cc1/C=C/[N+](=O)[O-])OCO2	26	0	71*	103*	64*	-3	79*	98*
CCOC(=O)[C@]12Cc3ccccc3[C@H]1N(C(C)C)C(=O)c1ccccc12	nt	-1	31	?	22	nt	nt	nt
CCOC(=O)[C@]12Cc3ccc(C)cc3[C@H]1N(C1CCCCC1)C(=O)c1ccccc12	nt	-2	81*	53*	92*	nt	96*	98*
COc1cc(/C=N/n2cnnc2)ccc1OC(=O)N(C)C	2	-1	7	15	8	20	nt	nt
COc1ccccc1CN1[C@H](CO)[C@@H](c2ccccc2)C12CN(C(=O)Cc1ccccc1)C2	nt	nt	nt	-13	nt	nt	nt	nt
C=C1C(=O)OC2C1CCC(C)C1(O)C=CC(=O)C21C (configuration not stated)	50	-2	47*	40	66*	-14	13	99*
COc1cccc(-c2ccc([C@@H]3[C@H](CO)N4CCCCN(C(=O)Cc5ccncc5)C[C@@H]34)cc2)c1	nt	nt	nt	12	nt	nt	nt	nt
CC1CCC[C@H](O)CCCCCc2cc(O)cc(O)c2C(=O)O1 (some centres not stated)	30	8	7	4	-6	0	nt	nt
Cc1nc2cc(-c3ccccc3)nn2c(C)c1CCC(=O)N1CCC2(CC1)OCCO2	2	-1	70*	nt	5	-6	81*	36
C[C@H]1CCC/C=C/C2C[C@H](O)CC2[C@H](O)/C=C/C(=O)O1 (some centres not stated)	81*	-5	68*	nt	57*	-7	nt	nt	Mdm2 MdmX conf=103*
O=C(O)[C@@H]1[C@@H](CO)[C@@H]2Cn3c(ccc(-c4ccccc4)c3=O)[C@H]1N2C(=O)C1CCCCC1	nt	nt	nt	-1	nt	nt	nt	nt
COc1ccc(-c2ccc([C@@H]3[C@H](CO)N4CCCCN(C(=O)Cc5ccccc5)C[C@@H]34)cc2)cc1	nt	nt	nt	4	nt	nt	nt	nt
CCCCCN1C(=O)c2cc(OC)ccc2[C@@]2(C(=O)OCC)Cc3cc(OC)ccc3[C@@H]12	nt	-2	81*	40	62*	nt	92*	106*
O=C(O)[C@@H]1[C@@H](CO)[C@@H]2Cn3c(ccc(-c4cccc(F)c4)c3=O)[C@H]1N2CCc1ccccc1	nt	nt	nt	1	nt	nt	nt	nt
CN(C)C(=O)O/N=C(\N)COc1ccc(C(C)(C)C)cc1	5	0	60*	-10	-55	-6	-76	-45	Mdm2 MdmX conf=103*
COc1cccc(-c2ccc([C@@H]3[C@@H](CO)N4CCCCN(C(=O)Cc5ccncc5)C[C@H]34)cc2)c1	nt	nt	nt	-3	nt	nt	nt	nt
CSCCC(c1nnnn1C1CCCC1)N1CCC(n2c(=O)[nH]c3ccccc32)CC1 (configuration not stated)	1	-1	-17	37	-3	-4	nt	nt
CC(=O)O[C@H]1[C@H]2O[C@]23[C@@H]2CC[C@]4(O)C[C@@H](O)CC[C@]4(C)C2CC[C@]3(C)[C@H]1c1ccc(=O)oc1 (some centres not stated)	82*	-2	76*	nt	83*	-54*	43*	106*	Mdm2 MdmX conf=87*
CCOC(=O)C(O)(c1ccc(N(C)C(=O)COc2ccccc2)cc1)C(F)(F)F (configuration not stated)	5	-1	14	nt	-3	-11	nt	nt
COc1cc(/C=C/[N+](=O)[O-])ccc1OC(=O)c1cccnc1	34	0	42*	nt	47	1	54*	45
COC(=O)[C@@H]1[C@@H](CO)[C@@H]2Cn3c(ccc(-c4cccc(F)c4)c3=O)[C@H]1N2Cc1ccncc1	nt	nt	nt	-11	nt	nt	nt	nt
CC[C@H](C)[C@@H]1NC(=O)CNC(=O)c2csc(n2)[C@H](C(C)(C)O)OC(=O)C(C)(C)[C@H](CCCC(C)(Cl)Cl)OC(=O)c2csc1n2	83*	-5	42*	nt	-25	-91*	44*	88*
COC(=O)[C@@H]1[C@@H](CO)[C@@H]2Cn3c(ccc(-c4ccccc4F)c3=O)[C@H]1N2C(=O)C1CCC1	nt	nt	nt	-9	nt	nt	nt	nt
SMILES	CF NFkB inh	iPSC survival up	HIF-2a block	LGR2 inh	TWEAK Fn14 block	KKLEB cytotox	HIF-2a inh conf	HIF-1a counter	others
Cc1cc([N+](=O)[O-])c2ccccc2[n+]1[O-]	-8	0	48*	nt	4	-12	nt	nt	Mdm2 MdmX conf=103*
O=C(Cc1cccnc1)N1CCCCN2[C@H](CO)[C@H](c3ccc(/C=C/c4ccccc4)cc3)[C@H]2C1	nt	nt	nt	-20	nt	nt	nt	nt
CCC(C)(O)C(=O)OC1C(=O)OC2CC3C(C)=CC(O)C(O)C3(C)C3C4(O)OCC23C1C(C)C4O (configuration not stated)	35	0	46*	32	92*	5	45*	102*
CCOC(=O)[C@]12Cc3c(cc(OC)c(OC)c3OC)[C@H]1N(C1CCCCC1)C(=O)c1ccccc12	nt	-2	76*	?	48	nt	90*	105*
CC1CCC(C(C)C)C(OC(=O)Cn2c(COc3ccccc3)[n+](C)c3ccccc32)C1 (configuration not stated)	74*	-1	-10	43	47	-72*	nt	nt	Mdm2 MdmX conf=102*
CC1CCC/C=C/C2CC(O)CC2C(O)/C=C/C(=O)O1 (configuration not stated)	79*	-7	46*	nt	76*	-60*	34	78*	Mdm2 MdmX conf=103*
COc1ccc(-c2ccc([C@H]3[C@H]4CN(C(=O)Cc5ccncc5)CCCCN4[C@H]3CO)cc2)cc1	nt	nt	nt	2	nt	nt	nt	nt
CCOC(=O)[C@]12Cc3ccc(C)cc3[C@H]1N(C1CCCCC1)C(=O)c1cc(OC)ccc12	nt	-2	95*	55*	101*	nt	99*	106*
